Assay outcomes: PubChem, National Center for Advancing Translational Sciences (NCATS)
The full list was thinned out, with hits kept by preference.
TDP1 cell noCPT: qHTS for Inhibitors of human tyrosyl-DNA phosphodiesterase 1 (TDP1): qHTS in cells in absence of CPT. DT40 Tdp1-/- hTDP1 cells, no CPT, ATP luminescence, 48 h. Potency, µM (series often up to 46.2 µM), for the others: at the top dose activity change, negative = growth inhibition, most hits filed as inhibitors. 420,000 tested, 15% active; further: potency means the concentration at half of the fitted maximal effect; nearly all actives have a fitted effect of over 55% in size
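Compound effects on proliferation are scored in DT40 Tdp1-/-;hTDP1 cells in the absence of CPT. ATP levels (CellTiter-Glo luminescence) are recorded after a ≥48 hr, 37 °C incubation.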
HT1080 IDH1KD tx: toxicity to HT-1080 IDH1 knockdown cells (counter line). HT-1080 IDH1 knockdown viability, ATP luminescence, 48 h. Potency, µM (top dose mostly 46.1 µM), for inactives: top-dose activity, negative = toxicity, actives largely listed as cytotoxic. 360,000 tested, 2% active;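 further: potency means the concentration at half of the fitted maximal effect; 0% = DMSO wells and -100% = cell-free medium wells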
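After a 2 h attachment period, IDH1KD HT-1080 cells took pin-transferred compound for 48 h at 37 °C; ATP-based luminescence after 10 min room-temperature reagent incubation reported viability.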
IL1B secr inh: blocks inflammasome-driven IL-1 beta release; AID 743279; activity change, % at 57.5 µM; THP-1 LPS/ATP IL-1B secretion, AlphaLISA, 16 h; active compounds read low; 360,000 tested, 4.7% active; in the data active means activity change below about -50%; inconclusive means mostly about -30% to -49%
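Secreted IL-1B measured by AlphaLISA bead assay after 16 h compound exposure of THP-1 cells; compounds (final up to 57.5 uM) added 1 h before LPS (250 ng/mL) and ATP (1.25 mM) stimulation; lower signal means less secretion.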
12-LOX inh: blocks human arachidonate 12S-lipoxygenase. Potency, µM (doses to about 108 µM), for the others: at the highest dose activity change, negative = inhibition, most hits filed as inhibitors. 580,000 tested, 1.1% active. P18054. purified 12hLO, xylenol orange hydroperoxide absorbance. AID 1671190; further: potency means the concentration at half of the fitted maximal effect
Target sequence (P18054 whole entry, looked up): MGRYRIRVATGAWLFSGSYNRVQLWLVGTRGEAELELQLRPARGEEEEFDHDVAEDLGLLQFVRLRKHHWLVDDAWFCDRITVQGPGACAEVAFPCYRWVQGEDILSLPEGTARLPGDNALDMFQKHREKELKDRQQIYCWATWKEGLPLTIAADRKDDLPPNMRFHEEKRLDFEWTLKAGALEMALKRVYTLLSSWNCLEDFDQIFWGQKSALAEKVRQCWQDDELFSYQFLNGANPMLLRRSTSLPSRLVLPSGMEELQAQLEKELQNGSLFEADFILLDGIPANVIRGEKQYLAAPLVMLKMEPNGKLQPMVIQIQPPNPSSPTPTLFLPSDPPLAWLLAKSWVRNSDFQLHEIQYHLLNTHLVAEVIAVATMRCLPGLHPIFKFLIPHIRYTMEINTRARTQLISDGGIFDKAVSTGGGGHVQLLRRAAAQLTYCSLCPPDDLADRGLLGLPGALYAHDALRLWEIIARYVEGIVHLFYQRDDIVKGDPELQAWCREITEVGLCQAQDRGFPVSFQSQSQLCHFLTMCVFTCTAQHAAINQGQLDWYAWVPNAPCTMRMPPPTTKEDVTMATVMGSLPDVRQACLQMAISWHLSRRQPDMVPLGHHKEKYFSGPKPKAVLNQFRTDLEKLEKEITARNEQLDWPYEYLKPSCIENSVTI
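Purified human 12hLO at 150 nM in 25 mM Hepes, 0.01% Triton X-100, pH 7.0, preincubated 15 min at room temperature with compound. Reaction started with 40 uM arachidonic acid, 30 min at room temperature. Hydroperoxide measured by Fe-xylenol orange, 573/405 nm absorbance ratio.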
DT40 TDP1 CPT: DT40-hTDP1 cell growth loss with CPT; 420,000 tested, 12% active; Potency, µM (doses to about 46.2 µM), for the others: at the highest dose activity change, negative = growth inhibition, hits mostly inhibitors; chicken DT40 Tdp1-/-;hTDP1 cells + 20 nM CPT, ATP luminescence, 48 h; further: potency means the concentration at half of the fitted maximal effect; nearly all actives have a fitted effect of over 55% in size
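Cell growth measured by CellTiter-Glo luminescence after a minimum 48 h, 37 C compound exposure with 20 nM CPT in Tdp1-knockout DT40 cells stably expressing hTDP1, seeded 400/well; qHTS titration format.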
HT1080NT lethal: kills 2HG-producing HT-1080-NT fibrosarcoma cells | AID 686970 | 360,000 tested, 1.6% active | HT-1080-NT fibrosarcoma viability, CellTiter-Glo ATP luminescence, 48 h | Potency, µM (highest dose often 46.1 µM), without a hit: at the top dose activity, negative = less viability, usual class: cytotoxic;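 further: NT is the 2HG producing partner of a matched IDH1 knockdown line; potency means the concentration at half of the fitted maximal effect; 0% = DMSO-treated cells and -100% = media-only wells without cells; nearly all actives have a fitted effect of over 55% in size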
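Viability of the 2HG-overproducing fibrosarcoma line after 48 hours of compound exposure at 37 degrees C was determined by luminescence with CellTiter-Glo, and concentration-effect curves were then fitted and categorized.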
Numbers without * were called inactive; ? = inconclusive; / = no result shown; [ ] = remark or other dose. Unless noted, the call rests on the fitted dose curve; in most records, active means well fitted curve in the direction sought with a large enough effect; inconclusive means small, poorly fitted or top-dose-only effect, or another doubt; inactive means no such curve, though single readings can be large; an effect the other way counts as inactive or inconclusive. Unless noted, on the % scale 0 is the no-effect control and ±100 the full control effect.

SMILES	TDP1 cell noCPT	HT1080 IDH1KD tx	IL1B secr inh	12-LOX inh	DT40 TDP1 CPT	HT1080NT lethal
COc1ccccc1NC(=O)c1ccc(C)c(S(=O)(=O)N2CCCCC2)c1	26µM*	?	-19	11%	?	-8%
Cc1ccc(S(=O)(=O)N2CC=C(c3c(C)n(C)c4ccccc34)CC2)cc1	16µM*	-4%	15	-28%	?	-1%
CCNC(=O)c1n[nH]c2c1CN(C(=O)c1cccc(OC(F)(F)F)c1)CC2	/	/	/	9%	/	/
CCCNC(=O)C1(C)CCCN(Cc2ccccc2F)C1 (stereo not drawn)	-17%	0%	24	10%	-23%	7%
O=C(NCCCc1ccccc1)c1cc2cc([N+](=O)[O-])ccc2oc1=O	/	/	/	-14%	/	/
CCc1cc(C(=O)N2CCCC(CNC(=O)c3ccc(-c4ccccc4)cc3)C2)no1 (stereo not drawn)	16µM*	0%	-23	-8%	?	1%
O=C(CSc1n[nH]c(-c2ccccc2)n1)c1ccc(O)c(O)c1	?	?	74	2.5µM*	?	?
COc1ccc(C)cc1Nc1nc(N)c2ccccc2n1	?	?	-93*	?	?	?
COc1cc2c(cc1OC)CN(C(=O)CCCOc1ccc(Cl)cc1Cl)CC2	18µM*	?	?	-11%	16µM*	?
Cc1cccc(OCC(=O)NC(C)C(=O)N2CCN(c3ccccn3)CC2)c1 (stereo not drawn)	/	/	/	35%	/	/
COC(=O)C(Cc1ccccc1)NC(=O)C(CC(C)C)NC(=O)OC(C)(C)C (stereo not drawn)	-27%	14%	19	0%	0%	5%
CCOP(=O)(OCC)c1nc(-c2cccs2)oc1NCc1ccccc1	/	/	/	11%	/	/
CN(C)S(=O)(=O)c1ccc(C(=O)NCCN2C(=O)S/C(=C\c3cccnc3)C2=O)cc1	?	-1%	-10	-5%	?	-10%
Cc1ccccc1N(C(=O)c1snc(C(N)=O)c1N)C(C(=O)NC1CCCCC1)c1ccc(O)cc1 (stereo not drawn)	?	9.2µM*	0	?	?	?
COc1ccc(NC(=O)Cn2ccn3nc4c(c3c2=O)CCCCC4)cc1	/	/	/	1%	/	/
COc1cc(-c2nnc3n2N=C(c2ccccc2)CS3)cc(OC)c1OC	1.5µM*	1.2µM*	17	?	1.5µM*	2.1µM*
Cc1cc(C)n2nc(C(=O)N/N=C/c3ccccc3Cl)nc2n1	-27%	-3%	-9	-4%	19%	1%
CCCCNC(=O)C1(C)CCN1Cc1cc(C)ccc1C (stereo not drawn)	?	17%	0	4%	23µM*	2%
CCOC(=O)c1c(NC(=O)c2ccc(N3C(=O)[C@@H]4[C@H](C3=O)[C@H]3C=C[C@@H]4C3)cc2)sc2c1CC(C)CC2 (stereo partly drawn)	1.2µM*	15%	-81*	-13%	-45%	10%
CCOc1ccc(C(=O)N2CCC(c3nnc(Cn4cccn4)n3C)CC2)o1	/	/	/	23%	/	/
O=C(OCc1ccccc1)c1cc(S(=O)(=O)N2CCCCC2)ccc1N1CCOCC1	?	-10%	-7	12%	?	1%
Cc1cccc(NC(=S)N/N=C2\CC(C)(C)Oc3ccc(O)cc32)c1	2.6µM*	-16%	?	?	3.7µM*	-18%
O=C(CC(c1ccccc1)c1ccco1)Nc1nccs1 (stereo not drawn)	15µM*	3%	7	13%	26µM*	2%
COC(=O)c1ccc(C2NC(=S)N(c3ccccc3)C(C)=C2C(=O)Nc2ccccc2OC)cc1 (stereo not drawn)	0%	2%	0	?	?	-3%
